# Results from paper PMC7862700, “An all-to-all approach to the identification of sequence-specific readers for epigenetic DNA modifications on cytosine”.
# Tests used:
# Assay in all cases: DAPPL (digital affinity profiling via proximity ligation, sequencing); 10 mM Tris-HCl pH 7.5, 50 mM NaCl, 1 mM DTT, 4% glycerol, room temperature, 30 min; GST-TFs on glutathione beads, 16-mer random dsDNA library, 0.1% formaldehyde crosslink after washing; high values mean tight binding
# Conditions in all cases: protein: recombinant; tags: N-terminal GST; dsDNA, one strand shown
# [1] = biological target: T1, FEV (Homo sapiens, UniProt Q99581 1-238)
# T1 sequence: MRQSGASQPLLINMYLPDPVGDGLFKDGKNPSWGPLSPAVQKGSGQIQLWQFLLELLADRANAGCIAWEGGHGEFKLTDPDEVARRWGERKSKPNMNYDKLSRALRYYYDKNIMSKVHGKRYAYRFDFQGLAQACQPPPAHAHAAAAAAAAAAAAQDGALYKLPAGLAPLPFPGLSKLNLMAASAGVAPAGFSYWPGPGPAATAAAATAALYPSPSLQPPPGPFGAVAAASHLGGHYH
# Method in brief: (§1)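 Binding signal is defined as a hexamer's read frequency for one factor over its frequency for the tag-only sample. To obtain reads, GST-fused human transcription factors were expressed in yeast, captured on glutathione beads, barcoded with DNA and pooled with that sample. Pools met 200 nmole of a 16-mer random double-stranded DNA library in Tris/NaCl/DTT/glycerol buffer for 30 min at room temperature before washing, 0.1% formaldehyde crosslinking, proximity ligation (BsaI/T4 ligase, 1 h, 37 °C), PCR and Illumina NextSeq500 sequencing.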
# [2] = biological target: ETV5 (Homo sapiens, UniProt P41161 1-510)
# Sequence of ETV5 (P41161 whole entry): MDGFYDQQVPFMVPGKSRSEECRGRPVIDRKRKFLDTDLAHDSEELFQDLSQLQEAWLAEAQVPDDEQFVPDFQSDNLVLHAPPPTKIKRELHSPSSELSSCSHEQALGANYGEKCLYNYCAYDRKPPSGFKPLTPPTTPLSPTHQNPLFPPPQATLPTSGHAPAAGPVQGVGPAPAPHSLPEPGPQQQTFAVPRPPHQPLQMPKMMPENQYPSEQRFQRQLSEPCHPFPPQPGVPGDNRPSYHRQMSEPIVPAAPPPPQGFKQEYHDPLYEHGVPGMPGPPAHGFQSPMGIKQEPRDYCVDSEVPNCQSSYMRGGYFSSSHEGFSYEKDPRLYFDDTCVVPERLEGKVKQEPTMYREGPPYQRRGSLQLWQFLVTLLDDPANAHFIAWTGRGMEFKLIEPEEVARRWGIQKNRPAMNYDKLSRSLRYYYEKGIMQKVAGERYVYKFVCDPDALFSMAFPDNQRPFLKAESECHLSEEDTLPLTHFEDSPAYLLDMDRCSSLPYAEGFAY
# Method in brief: as §1
# [3] = biological target: T2, SPIC (Homo sapiens, UniProt Q8N5J4 1-248)
# T2 sequence: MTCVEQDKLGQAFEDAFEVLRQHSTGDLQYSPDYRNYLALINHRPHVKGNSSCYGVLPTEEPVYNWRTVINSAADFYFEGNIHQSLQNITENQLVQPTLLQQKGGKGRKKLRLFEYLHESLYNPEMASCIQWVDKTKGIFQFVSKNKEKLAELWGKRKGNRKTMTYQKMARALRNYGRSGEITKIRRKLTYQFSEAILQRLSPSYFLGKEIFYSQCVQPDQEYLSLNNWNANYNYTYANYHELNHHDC
# Method in brief: as §1
# [4] = biological target: ELF4 (Homo sapiens, UniProt Q99607 1-663)
# Sequence of ELF4 (Q99607 whole entry): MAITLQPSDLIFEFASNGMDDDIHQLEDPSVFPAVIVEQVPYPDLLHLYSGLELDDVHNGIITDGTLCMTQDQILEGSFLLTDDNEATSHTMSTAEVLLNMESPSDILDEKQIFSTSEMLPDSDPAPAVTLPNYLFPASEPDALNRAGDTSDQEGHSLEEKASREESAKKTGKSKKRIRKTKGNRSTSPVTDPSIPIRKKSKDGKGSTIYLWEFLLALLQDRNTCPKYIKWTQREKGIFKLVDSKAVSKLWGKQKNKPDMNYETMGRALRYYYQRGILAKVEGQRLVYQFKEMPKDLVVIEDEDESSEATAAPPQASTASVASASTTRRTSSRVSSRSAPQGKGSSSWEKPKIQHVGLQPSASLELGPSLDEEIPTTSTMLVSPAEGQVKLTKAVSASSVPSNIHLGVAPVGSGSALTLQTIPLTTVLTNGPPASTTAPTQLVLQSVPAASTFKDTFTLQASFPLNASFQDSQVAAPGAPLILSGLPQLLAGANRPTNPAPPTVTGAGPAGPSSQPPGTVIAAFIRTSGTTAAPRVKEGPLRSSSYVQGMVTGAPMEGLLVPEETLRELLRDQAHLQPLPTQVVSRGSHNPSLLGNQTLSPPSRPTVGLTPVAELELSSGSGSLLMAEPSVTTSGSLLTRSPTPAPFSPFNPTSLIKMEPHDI
# Method in brief: as §1
# [5] = biological target: ETV1 (Homo sapiens, UniProt P50549 1-477)
# Sequence of ETV1 (P50549 whole entry): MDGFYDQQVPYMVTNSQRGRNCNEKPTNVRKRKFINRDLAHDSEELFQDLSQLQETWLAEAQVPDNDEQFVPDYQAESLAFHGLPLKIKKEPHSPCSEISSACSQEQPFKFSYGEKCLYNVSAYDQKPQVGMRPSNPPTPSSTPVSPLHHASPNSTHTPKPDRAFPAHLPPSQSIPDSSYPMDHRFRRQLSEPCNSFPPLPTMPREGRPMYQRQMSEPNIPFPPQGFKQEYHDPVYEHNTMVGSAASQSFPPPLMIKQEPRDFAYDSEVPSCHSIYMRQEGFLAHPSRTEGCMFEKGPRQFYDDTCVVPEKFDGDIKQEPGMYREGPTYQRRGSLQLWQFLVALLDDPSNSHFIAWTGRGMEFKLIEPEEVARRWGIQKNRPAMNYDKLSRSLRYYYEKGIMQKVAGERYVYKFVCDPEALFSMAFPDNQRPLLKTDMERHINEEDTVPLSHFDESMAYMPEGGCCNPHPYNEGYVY
# Method in brief: as §1
# [6] = biological target: T3, ERF (Homo sapiens, UniProt P50548 1-548)
# T3 sequence: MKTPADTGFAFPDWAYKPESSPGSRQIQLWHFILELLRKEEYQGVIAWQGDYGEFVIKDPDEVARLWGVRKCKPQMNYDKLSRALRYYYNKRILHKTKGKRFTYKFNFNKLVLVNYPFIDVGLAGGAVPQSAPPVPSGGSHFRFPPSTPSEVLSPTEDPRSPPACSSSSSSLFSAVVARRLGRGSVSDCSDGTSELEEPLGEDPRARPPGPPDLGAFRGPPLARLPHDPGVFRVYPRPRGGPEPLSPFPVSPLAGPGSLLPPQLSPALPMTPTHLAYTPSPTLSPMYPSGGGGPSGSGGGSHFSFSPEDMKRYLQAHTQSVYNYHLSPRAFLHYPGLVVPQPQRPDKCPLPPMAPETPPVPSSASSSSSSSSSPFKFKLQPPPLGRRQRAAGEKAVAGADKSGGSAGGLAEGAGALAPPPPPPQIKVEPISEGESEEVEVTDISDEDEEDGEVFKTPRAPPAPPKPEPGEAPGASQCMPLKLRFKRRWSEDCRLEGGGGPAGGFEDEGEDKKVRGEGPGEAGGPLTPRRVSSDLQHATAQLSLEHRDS
# Method in brief: as §1
# [7] = biological target: T4, ETV3L (Homo sapiens, UniProt Q6ZN32 1-361)
# T4 sequence: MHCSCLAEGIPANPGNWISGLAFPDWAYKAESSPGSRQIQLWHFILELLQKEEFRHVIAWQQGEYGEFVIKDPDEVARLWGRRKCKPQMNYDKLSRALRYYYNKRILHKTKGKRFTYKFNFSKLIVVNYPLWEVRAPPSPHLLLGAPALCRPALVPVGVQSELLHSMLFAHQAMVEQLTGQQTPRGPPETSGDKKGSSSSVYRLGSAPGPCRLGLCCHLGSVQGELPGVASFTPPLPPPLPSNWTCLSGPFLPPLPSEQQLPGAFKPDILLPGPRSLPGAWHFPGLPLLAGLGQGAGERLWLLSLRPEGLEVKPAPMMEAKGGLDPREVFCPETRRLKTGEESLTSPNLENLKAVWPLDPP
# Method in brief: as §1
# [8] = biological target: T5, ETS2 (Homo sapiens, UniProt P15036 1-469)
# T5 sequence: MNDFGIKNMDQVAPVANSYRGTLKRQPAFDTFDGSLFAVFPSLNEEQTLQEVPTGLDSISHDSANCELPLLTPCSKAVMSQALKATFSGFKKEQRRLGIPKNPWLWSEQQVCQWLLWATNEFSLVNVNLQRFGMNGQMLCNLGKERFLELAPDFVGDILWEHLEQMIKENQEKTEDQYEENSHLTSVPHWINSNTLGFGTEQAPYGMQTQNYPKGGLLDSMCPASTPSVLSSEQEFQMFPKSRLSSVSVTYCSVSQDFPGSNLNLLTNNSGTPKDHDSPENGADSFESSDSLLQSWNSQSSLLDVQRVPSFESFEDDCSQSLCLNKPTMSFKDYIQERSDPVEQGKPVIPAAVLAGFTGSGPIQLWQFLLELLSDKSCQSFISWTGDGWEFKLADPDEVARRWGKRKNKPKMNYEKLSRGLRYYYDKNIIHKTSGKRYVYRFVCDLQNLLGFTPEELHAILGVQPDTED
# Method in brief: as §1
# [9] = biological target: T6, ETV3 (Homo sapiens, UniProt P41162-2 1-143)
# T6 sequence: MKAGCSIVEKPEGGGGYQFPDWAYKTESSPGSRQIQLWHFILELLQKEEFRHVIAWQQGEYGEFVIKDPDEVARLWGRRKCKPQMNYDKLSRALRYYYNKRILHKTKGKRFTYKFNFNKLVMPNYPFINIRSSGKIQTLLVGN
# Method in brief: as §1
# [10] = biological target: ETV6 (Homo sapiens, UniProt P41212 1-452)
# Sequence of ETV6 (P41212 whole entry): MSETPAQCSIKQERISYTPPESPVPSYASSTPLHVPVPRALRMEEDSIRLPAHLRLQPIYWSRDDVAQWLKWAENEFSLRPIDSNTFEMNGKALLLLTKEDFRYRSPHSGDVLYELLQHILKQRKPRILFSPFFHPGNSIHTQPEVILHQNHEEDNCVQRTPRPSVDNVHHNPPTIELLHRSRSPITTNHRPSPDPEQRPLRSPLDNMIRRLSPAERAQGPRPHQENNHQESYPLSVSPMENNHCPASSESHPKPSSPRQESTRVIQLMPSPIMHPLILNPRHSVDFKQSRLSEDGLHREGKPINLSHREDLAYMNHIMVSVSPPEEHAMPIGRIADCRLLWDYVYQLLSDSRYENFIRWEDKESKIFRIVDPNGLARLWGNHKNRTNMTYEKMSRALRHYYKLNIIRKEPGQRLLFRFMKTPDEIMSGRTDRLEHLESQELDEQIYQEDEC
# Method in brief: as §1
sequence,measurement,setting,value
AACTGA,binding signal,[1],"1.15 fold enrichment (6-mer frequency, TF over GST control)"
same,binding signal,[2],"1.11 fold enrichment (6-mer frequency, TF over GST control)"
same,binding signal,[3],"1.37 fold enrichment (6-mer frequency, TF over GST control)"
same,binding signal,[4],"1.05 fold enrichment (6-mer frequency, TF over GST control)"
same,binding signal,[5],"1.16 fold enrichment (6-mer frequency, TF over GST control)"
same,binding signal,[6],"1.08 fold enrichment (6-mer frequency, TF over GST control)"
same,binding signal,[7],"1.09 fold enrichment (6-mer frequency, TF over GST control)"
same,binding signal,[8],"1.16 fold enrichment (6-mer frequency, TF over GST control)"
same,binding signal,[9],"1.06 fold enrichment (6-mer frequency, TF over GST control)"
same,binding signal,[10],"1.1 fold enrichment (6-mer frequency, TF over GST control)"
